High-throughput results as filed in PubChem.
Giardia kill = Giardia lamblia killing; Giardia lamblia trophozoite viability; activity change, % at 7.66 µM, hits read low; 340,000 tested, 0.15% active; AID 540267; in the data active = activity change below about -80%; inconclusive = between about -30% and that limit;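 note: parasites exposed to compound for two days anaerobically before the ATP read; % is set by controls: 0 for no effect and ±100 for the full control effect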
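Trophozoite viability was measured as ATP-dependent luminescence, read 15-30 min after reagent addition. Before that, parasites at 100 cells/well were exposed to compounds for 48 h, anaerobically, at 37 deg C.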
ATXN viability = reduces viability in counter-screen for ATXN expression inhibitors | S2 cells (HEK-293 line with an ATXN2-luciferase reporter) viability, CellTiter-Fluor protease fluorescence, 24 h | Potency, µM (highest dose often 56.7 µM), actives largely listed as cytotoxic | 400,000 tested, 0.49% active; note: potency is the fitted concentration of half-maximal effect; nearly all actives have a fitted effect of over 40% in size
ATXN2 expr inh = reduces ATXN2 reporter expression in HEK-293 cells; HEK-293 ATXN2-luciferase reporter, luminescence, 24 h; Potency, µM (titrated, usually from 57 µM), without a hit: at the highest dose activity change, negative = inhibition, actives largely listed as inhibitors; 360,000 tested, 0.72% active; AID 1745845; note: potency is the fitted concentration of half-maximal effect; % is set by controls: 0 for no effect and ±100 for the full control effect; nearly all actives have a fitted effect of over 55% in size
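qHTS (up to 57 uM final) was run with 24 h compound exposure of reporter cells at 37 °C. Each well was multiplexed: SteadyGlo luminescence measured ATXN2-luciferase expression after a fluorogenic Gly-Phe-AFC viability readout (25 uM final).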
HepG2 tox = HepG2 cytotoxicity, counter-screen for TGF-b inhibitors; HepG2 CAGA-GFP viability, ATP luminescence, 18 h; Potency, µM (series often up to 46.1 µM), without a hit: top-dose activity change, negative = cytotoxicity, usual class: cytotoxic; 410,000 tested, 0.76% active; AID 588856; note: potency is the fitted concentration of half-maximal effect
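HepG2 CAGA-GFP cells (1000/well, DMEM with 1% FBS) received compound, then TGF-beta at 500 pg/mL final, and were incubated 18 hours at 37 degrees C. Viability was read by CellTiter-Glo luminescence. Media-only wells were set as complete cell-killing and DMSO as no toxicity.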
TGFb SMAD3 inh = blocks TGF-b signaling; Potency, µM (series often up to 46.1 µM), for inactives: at the highest dose activity, negative = inhibition, actives largely listed as inhibitors; HepG2 CAGA-GFP TGF-b/SMAD3 reporter, GFP fluorescence, 18 h; TGF-beta stimulated, 500 pg/mL final; 410,000 tested, 1.2% active; note: potency is the fitted concentration of half-maximal effect; % is set by controls: 0 for no effect and ±100 for the full control effect; nearly all actives have a fitted effect of over 65% in size
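TGF-beta reporter screen: HEPG2 CAGA-GFP, 1% FBS, 500 pg/mL TGF-beta final, 18 h; per-cell GFP summed per well; curves fitted and categorized by class.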
uPA surface inh = inhibitors of cell surface uPA generation | cell surface uPA generation assay, qHTS | Potency, µM (series often up to 38.3 µM), inactives show at the top dose activity change, negative = inhibition, actives largely listed as inhibitors | 330,000 tested, 0.31% active; active = well fitted inhibition curve with a large enough effect; inconclusive = small, poorly fitted or top-dose-only effect; inactive = no such curve, though single readings can be large or run the other way; tested in mouse RAW 264.7 cells; note: potency is the fitted concentration of half-maximal effect; % is set by controls: 0 for no effect and ±100 for the full control effect; nearly all actives have a fitted effect of over 55% in size
* = called active by the depositor; i = inactive; ? = inconclusive; / = no result given. Shown are actives, neighbours in structure and some others; about 2.6% of the full set was active somewhere. Unless noted, calls come from the whole dose curve; as a rule, active = well fitted curve in the direction sought with a large enough effect; inconclusive = small, poorly fitted or top-dose-only effect, or another doubt; inactive = no such curve, though single readings can be large; an effect the other way counts as inactive or inconclusive.

SMILES | Giardia kill | ATXN viability | ATXN2 expr inh | HepG2 tox | TGFb SMAD3 inh | uPA surface inh
O=C1CCCc2[nH]c(=O)c(C(=O)NCc3ccccc3)cc21 | / | / | / | -24% | 5% | /
CC(Oc1ccccc1)C(=O)N(CCC1=CCCCC1)c1c(N)n(Cc2ccccc2)c(=O)[nH]c1=O (stereo not given) | -12 | i | -3% | -80% | 18µM* | -3%
CCn1c(=O)[nH]c(=O)c2c(N)c(C(=O)c3cc(F)ccc3F)sc21 | 2 | i | -22% | 0% | 11µM* | -8%
C[N+]1(CC(=O)c2ccc(Oc3ccccc3)cc2)CCOCC1 | / | / | / | 3% | -1% | /
O=C(Cn1c(=O)c2ccccc2n(CC(=O)Nc2ccc(Cl)cc2)c1=O)NCCc1ccccc1 | / | / | / | -5% | ? | /
O=C1c2ccccc2CN1c1ccccc1 | -5 | i | 41% | -22% | -5% | -3%
O=C1C=CC[C@H](/C=C/C[C@@H](O)C[C@H](O)CCc2ccccc2)O1 | 10 | i | -13% | -18% | 0% | 10µM*
